According to PubChem BioAssay (NCI):
The panel holds about 79,000 compounds, 15% with a hit somewhere; the sample as a whole holds those more often. Activity calls are given as the source filed them. Rule as the data show it: active = growth inhibition above about 70%; inactive = the rest. Where a SMILES comes first, the peptide text is derived from it. [ ]: non-standard residue; d: D form. ΔPro = O=C(O)[CH]1C=CCN1

Tests used:
[1] = NCI Yeast Anticancer Drug Screen. Data for the rad50 strain (AID 155);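 also: 0% = growth of vehicle-only cultures of the same strain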; conditions: S. cerevisiae rad50 strain growth inhibition; at 50.0 µM; hits give high values
In short: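 Readout: growth inhibition relative to vehicle-treated cultures. Compound exposure was carried out in a genetically defined yeast strain deficient in DNA damage repair.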

[2] = NCI Yeast Anticancer Drug Screen. Data for the mec2-1 strain (AID 157); conditions: S. cerevisiae mec2-1 strain, at 50.0 µM, hits give high values
In short: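 Compounds were applied to mec2-1 yeast cells. Their growth was then compared with that of vehicle-treated cultures to give growth inhibition.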

[3] = NCI Yeast Anticancer Drug Screen. Data for the sgs1 mgt1 strain (AID 161);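 also: 0% = growth of cultures given vehicle only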; conditions: S. cerevisiae sgs1 mgt1 strain, at 50.0 µM, hits give high values
In short: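 This yeast growth screen uses a strain with defined DNA-repair lesions; compound-treated growth is compared with vehicle-treated growth.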

[4] = NCI Yeast Anticancer Drug Screen. Data for the cln2 rad14 strain (AID 165);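 also: 0% = growth equal to vehicle treated cultures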; conditions: S. cerevisiae cln2 rad14 strain, at 50.0 µM, hits give high values
In short: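 Strain: cln2 rad14 yeast, altered in cell cycle control and DNA damage repair. Read-out: growth inhibition vs vehicle.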

[5] = NCI Yeast Anticancer Drug Screen. Data for the bub3 strain (AID 167); conditions: S. cerevisiae bub3 mutant strain, at 50.0 µM, hits give high values
In short: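 Readout: yeast growth inhibition, expressed relative to vehicle-only wells. The test organism is a mutant strain from a panel with lesions in DNA repair or checkpoint genes.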

[6] = NCI Yeast Anticancer Drug Screen. Data for the mlh1 rad18 strain (AID 175); conditions: S. cerevisiae mlh1 rad18 strain growth inhibition; at 50.0 µM; hits give high values
In short: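 A repair-deficient yeast strain is exposed to test compound, and growth is scored relative to vehicle-treated controls.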

Measured: growth inhibition

CC(C)(C)OC(=O)N1CCc2c([nH]oc2=O)C1
inactive: [1] -1.25% | [2] -8.55% | [3] -3.5% | [4] -17.6% | [5] 10.6% | [6] -3.8%

O=C(/C=C/c1ccc2c(c1)OCO2)C1CC1
inactive: [1] 6.45% | [2] 11.1% | [3] 28.2% | [4] 8.25% | [5] 27.7% | [6] 16.9%

Nc1nc(=O)n(CCCCCCc2ccccc2)cc1-c1ccc(Cl)c(Cl)c1
inactive: [1] -4.75% | [2] -8.95% | [3] 8% | [5] 3.65% | [6] 0.45%
active: [4] 83.7%

Cc1sc2[nH]c(=O)oc(=O)c2c1C
inactive: [1] 44% | [2] -10.1% | [3] 36.2% | [4] 30.1% | [5] 10.5% | [6] 55.8%

N#Cc1ccc(C=NC23CC4CC(CC(C4)C2)C3)cc1
inactive: [1] -12% | [2] -10% | [3] -6.7% | [4] 2.4% | [5] -2% | [6] -4.1%

Cn1ccnc1CC(C)(O)c1ccccc1 (configuration not stated)
inactive: [1] -13.2% | [2] -17.4% | [3] -44.9% | [4] 3.9% | [5] -23.4% | [6] 6.8%

CC1CN(CCO)C(C)(C)C1 (configuration not stated)
inactive: [1] 4.6% | [2] 17.8% | [3] -6.3% | [4] -12.8% | [5] -9.2% | [6] -17%

O=C1NC=NC1c1ccccc1 (configuration not stated)
inactive: [1] -2.25% | [2] -10.4% | [3] -9.9% | [4] -24.8% | [5] -3.65% | [6] -11.5%

CC(C)C(N)C(=O)NO (configuration not stated)
inactive: [1] -17.1% | [2] 17.9% | [3] -13.4% | [4] 5.05% | [5] -1.7% | [6] -7.3%

CC(C)(C)CC(C)(O)COC(=S)S (configuration not stated)
inactive: [1] -10.5% | [2] -18% | [3] 1.65% | [4] -11.2% | [5] -7.45% | [6] 0.55%

COc1c2c(c(Cc3c4c(c(OC)c5c3OCO5)OC(C)C4)c3c1OCO3)CC(C)O2 (configuration not stated)
inactive: [1] 24.1% | [2] 2.35% | [3] 5.65% | [4] 6.05% | [5] -10.1% | [6] -7.3%

CCC1CCN=C(NS(=O)(=O)c2cc(C)c(Cl)cc2S)N1 (configuration not stated)
inactive: [1] -29.8% | [2] -5.25% | [3] -25.2% | [4] -18.1% | [5] 4.9% | [6] -33%

CC(C)C1CC(N(C)C)=CC(=O)N1 (configuration not stated)
inactive: [1] -41.5% | [2] 5.95% | [3] 2.75% | [4] -14.4% | [5] 10.8% | [6] 10.9%

Cc1cccc2c1ccc1ccccc12
inactive: [1] 5.55% | [2] 6% | [3] -5.45% | [4] -9% | [5] -9.65% | [6] 9.5%

O=C(N/N=C\c1cc(=O)[nH]c(=O)[nH]1)c1ccccc1
inactive: [1] -18.1% | [2] -2.95% | [3] -11.5% | [4] -6.75% | [5] -14.2% | [6] 2.9%

COC(=O)/C=C1\CCC2C3CC=C4C=C(N5CCCC5)CCC4(C)C3C(=O)CC12C (configuration not stated)
inactive: [1] -7.6% | [2] 16.1% | [3] 18.6% | [4] -9.6% | [5] -12.4% | [6] -18.2%

Cc1nn(C23CC4CC(CC(C4)C2)C3)c(C(Cl)Cl)c1Cl
inactive: [1] -4.4% | [2] -7.95% | [3] 2.7% | [4] -8.75% | [5] 2.05% | [6] 4.7%

N#C/C(=C\N1CC(=O)NC1=S)C(=O)c1ccc2ccccc2c1
inactive: [1] -20.4% | [2] 15.6% | [3] -26.2% | [4] 13.5% | [5] 3.25% | [6] -17.4%

O=C(O)c1nc(N=Nc2ccc(S(=O)(=O)O)cc2)[nH]c1C(=O)O
inactive: [1] 25.1% | [2] -4.85% | [3] 9.8% | [4] -30.7% | [5] -2% | [6] 21.2%

Cc1cccc(Cl)c1NC(=O)Nc1ccc(Cl)cc1C(=O)c1ccccc1
inactive: [1] 5.5% | [2] -4.1% | [3] 6.75% | [4] 4.2% | [5] 7.45% | [6] -9.6%

O=Nc1ccc(Br)cc1
inactive: [1] -8.2% | [2] 0.35% | [3] -11.7% | [4] 5.8% | [5] 13.1% | [6] -7.5%

COc1ccc(NC(C)=O)c(C(O)CCNC(C)=O)c1 (configuration not stated)
inactive: [1] -14.1% | [2] -13.3% | [3] -25.9% | [4] -7.8% | [5] -40.1% | [6] -28.5%

Nc1nc(Cl)cc(Nc2cc(Cl)cc(Cl)c2)n1
active: [1] 83.2% | [3] 79.7% | [6] 82.3%
inactive: [2] 53.6% | [4] 63.7% | [5] 59.6%

CC(C)(C)c1c(C#N)nnc2cc(-c3ccccc3)nn12
inactive: [1] 7% | [2] 8.85% | [3] 21.9% | [4] 25.1% | [5] -17.3% | [6] 9.15%

Cc1c(-c2ccccc2)[nH]c2cc(Cl)ccc2c1=O
inactive: [1] -28.9% | [2] 2.55% | [3] -16.4% | [4] 13% | [5] 16.9% | [6] -10.3%

O=C1CCCCCCCCCCC1Br (configuration not stated)
inactive: [1] 43.2% | [2] 3.15% | [3] 34.4% | [4] 31.9% | [5] 23.3% | [6] 21.4%

C[C@@H](O)CO
inactive: [1] 17.8% | [2] -16% | [3] 1.7% | [4] 3.75% | [5] -3.55% | [6] 13.2%

CC(=O)n1[nH]c(=O)n(-c2ccccc2)c1=O
inactive: [1] -23% | [2] -20.1% | [3] -17.9% | [4] 10.1% | [5] -26.1% | [6] -24.5%

C=C(C)C(=O)OC1C(C(C)CCCO)=C(CO)CC2OC(=O)C(=C)C21 (configuration not stated)
inactive: [1] -15.9% | [2] -29.1% | [3] -14.5% | [4] -7.7% | [5] -10.3% | [6] -29.1%

CC(=O)Nc1ccc(C2CCCC2)cc1Br
inactive: [1] -3.05% | [2] -2.15% | [3] 0% | [4] -39.8% | [5] -12.2% | [6] -4.45%

COC1=CC(=C(\C#N)c2ccc(Cl)cc2)/C=CC/1=N/O
inactive: [1] 20.1% | [2] 11.6% | [3] 3.85% | [4] -7.25% | [5] 5.75% | [6] 21.9%

O=C(O)C1C=CCN1C(=O)C1C=CCN1C(=O)C1C=CCN1 (configuration not stated) (H-[ΔPro]-[ΔPro]-[ΔPro]-OH; configuration not given here)
inactive: [1] -68.7% | [2] -38.6% | [3] -25.5% | [4] 0.05% | [5] 0.25% | [6] -31.5%

COc1cc2c(cc1C(C)c1ccc(OCc3ccccc3)cc1)OCO2 (configuration not stated)
inactive: [1] -1.3% | [2] -1.1% | [3] -8.6% | [4] -13.1% | [5] 0% | [6] 9.65%

Nc1nc2c(ncn2C2OC(COC(=O)c3ccccc3)C(OC(=O)c3ccccc3)C2OC(=O)c2ccccc2)c(=O)[nH]1 (configuration not stated)
inactive: [1] -25.9% | [2] -12.8% | [3] -0.6% | [4] 11.5% | [5] 0.9% | [6] -7.65%

Cc1ccc(S(=O)(=O)N/N=C/c2oc(-c3ccncc3)c(-c3ccncc3)c2[N+](=O)[O-])cc1
inactive: [1] -1.15% | [2] 10.8% | [3] 17.4% | [4] 27.8% | [5] -11.5% | [6] 17.1%

Cc1nnnn1C12CC3CC(CC(C3)C1)C2
inactive: [1] 11.7% | [2] 5.7% | [3] -5.75% | [4] -14.3% | [5] -15.7% | [6] 15.1%

O=C(NNc1ccccc1)c1ccc(Cl)cc1Cl
inactive: [1] 3.5% | [2] -9.4% | [3] 50% | [4] -0.05% | [5] 50.4% | [6] 34.9%
